# Compound activity from PubChem BioAssay.
# PLC-beta3 inh = PLC-beta3 (human) inhibition, primary screen; 370,000 compounds, 0.18% hits; Purified PLC-beta3, fluorogenic substrate, fluorescence; inhibition, % at 12.2 µM; in the data active = inhibition above about 11%;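 note: 0% = median of compound wells on plate and 100% = full blocker control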
# PLC-gamma1 inh = PLC-gamma1 (human) inhibition, primary screen; P19174; purified PLC-gamma1, fluorogenic substrate, fluorescence; inhibition, % at 12.2 µM; 370,000 compounds, 0.84% hits; in the data active = inhibition above about 9.5%
# ADAM17 inh = inhibits human ADAM17. recombinant ADAM17, EDANS/DABCYL FRET peptide cleavage. inhibition, % at 6.95 µM. 370,000 compounds, 0.83% hits. AID 720648;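 active = inhibition above the mean of compounds lying between control limits plus 3 SD, set per campaign, cut at about 8.5% in these data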;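 note: 0% = DMSO-only wells as the low control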
# Target sequence (P78536 215-824 limits assumed): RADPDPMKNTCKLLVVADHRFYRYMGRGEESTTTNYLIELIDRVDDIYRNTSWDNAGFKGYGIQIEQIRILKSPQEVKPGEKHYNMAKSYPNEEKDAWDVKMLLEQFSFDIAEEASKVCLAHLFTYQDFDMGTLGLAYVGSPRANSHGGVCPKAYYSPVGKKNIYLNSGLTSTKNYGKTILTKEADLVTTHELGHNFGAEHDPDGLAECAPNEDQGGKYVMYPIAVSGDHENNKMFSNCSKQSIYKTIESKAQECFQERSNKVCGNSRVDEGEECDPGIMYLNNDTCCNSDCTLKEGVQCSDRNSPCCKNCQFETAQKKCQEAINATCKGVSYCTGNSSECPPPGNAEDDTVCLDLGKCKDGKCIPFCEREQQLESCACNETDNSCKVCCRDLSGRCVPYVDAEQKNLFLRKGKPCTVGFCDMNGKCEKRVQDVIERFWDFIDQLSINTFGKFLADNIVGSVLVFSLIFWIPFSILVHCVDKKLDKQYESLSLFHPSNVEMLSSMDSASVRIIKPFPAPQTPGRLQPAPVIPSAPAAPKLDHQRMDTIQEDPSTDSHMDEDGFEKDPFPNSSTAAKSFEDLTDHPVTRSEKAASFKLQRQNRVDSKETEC
# ADAM10 inh = inhibits human ADAM10; recombinant ADAM10, EDANS/DABCYL FRET peptide cleavage, 3 h; inhibition, % at 7 µM; 370,000 compounds, 0.62% hits;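 active = inhibition above a per-campaign cutoff equal to the mean of compounds falling between control-based bounds plus 3 SD, cut at about 20% in these data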;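 note: 0% = DMSO wells while the 100% control is not disclosed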
# KLK7 zymogen act = activators of human kallikrein-7 zymogen. P49862. 370,000 compounds, 0.9% hits. activation, % at 7 µM. purified proKLK7, EDANS-DABCYL substrate fluorescence; 100% is mature enzyme control, 0% vehicle;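 active = activation above the mean of all tested compounds plus 3 SD, computed per campaign excluding outliers beyond control limits, cut at about 13% in these data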
# ADAM10 confirm = confirmation of inhibitors of human ADAM10; inhibition, % at 6.95 µM; AID 743208; shares compounds with ADAM10 inh; ADAM10 QFRET peptide cleavage, EDANS fluorescence; 2,100 compounds, 1% hits;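 active = inhibition above about 20% chosen separately for each screening run, limit read from the data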;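 note: 0% = DMSO wells and 100% = marimastat wells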
# ADAM17 ctr = counter-screen for ADAM10 exosite inhibitors: inhibitors of human ADAM17 | AID 743214 | inhibition, % at 6.95 µM | shares compounds with ADAM10 inh | ADAM17 QFRET peptide cleavage, EDANS fluorescence | 2,100 compounds, 0.5% hits;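 active = mean triplicate inhibition above the solvent-only control wells' mean plus 3 SD, cut at about 12% in these data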;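 note: 0% = DMSO wells and 100% = marimastat wells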
# ADAM10 ctr = counter-screen for ADAM17 exosite inhibitors: inhibitors of human ADAM10; shares compounds with ADAM17 inh; recombinant ADAM10, EDANS/DABCYL FRET peptide cleavage, 3 h; inhibition, % at 6.95 µM; 2,900 compounds, 47% hits;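 active = mean inhibition over the triplicate runs exceeds the activity threshold set in the earlier primary screen, cut at about 20% in these data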;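 note: 0% = DMSO wells and 100% = marimastat wells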
# ADAM17 confirm = confirmation of inhibitors of human ADAM17; shares compounds with ADAM17 inh; recombinant ADAM17, EDANS/DABCYL QFRET peptide cleavage; inhibition, % at 6.95 µM; 2,900 compounds, 65% hits; AID 743257;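 active = mean inhibition across replicates above the hit cutoff set in the primary screen, cut at about 8.5% in these data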;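 note: 0% = DMSO wells and 100% = marimastat wells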
# The depositor's hits bear a star; i = inactive; · = not tested or not shown. The list is not random: actives were taken first. Their share in the collection is about 2.9%.
SMILES,PLC-beta3 inh,PLC-gamma1 inh,ADAM17 inh,ADAM10 inh,KLK7 zymogen act,ADAM10 confirm,ADAM17 ctr,ADAM10 ctr,ADAM17 confirm
Nc1ccc2c(c1)Cc1cc(N)c(Cl)cc1-2,-57,-34,12*,27*,0,9,5,-5,4
CCOC(=O)Nc1ccc2c(COC(=O)CN(C)S(=O)(=O)c3ccc(C)cc3)cc(=O)oc2c1,-139,-96,-168,i,1,·,·,·,·
O=C(OC1CC2CC1[C@H]1CCCCN1C2=O)N1CCC(c2ccccc2)CC1 (stereo not given in full),1,1,-5,1,1,·,·,·,·
CC1(C)C=Cc2c(ccc3c2OC[C@H](c2ccc(O)cc2O)C3)O1,-1,0,8,28*,1,13,3,·,·
O=C(CSc1nnc(-c2ccccn2)n1-c1ccc(Cl)cc1)Nc1cccc2ccccc12,1,1,1,7,1,·,·,·,·
CCOC(=O)[C@]12CCCC=C1N(CCC1=CCCCC1)C(=O)[C@H](CC(=O)N1CCC(c3ccccc3)CC1)C2,2,0,3,9,1,·,·,·,·
Cc1nc(SC2CC(=O)N(c3cc(Cl)cc(Cl)c3)C2=O)nc2c1CCCC2 (stereo not given),-2,4,10*,34*,0,5,1,11,8
COc1ccc(NC(=O)c2ccc(-c3ccc(OC)cc3)s2)cc1,-8,-5,-4,-21,0,·,·,·,·
COC(=O)c1sccc1NC(=O)CSc1ccccc1NS(=O)(=O)c1ccc(Br)cc1,-2,3,11*,21*,1,3,2,10,6
COc1cc(O)c(C(=O)O)c(CCc2ccccc2)c1,-6,-4,0,3,1,·,·,·,·
Cc1sc(NC(=O)CSc2nc(N)cc(N)n2)c(C#N)c1C,-8,-2,-6,-7,0,·,·,·,·
O=C1C=C(/C=C/C2C=CC=CC2)C[C@@H](c2ccc(Cl)cc2)C1 (stereo not given in full),4,6,13*,27*,0,6,1,-3,6
CCOC(=O)c1cc2c(=O)n3ccccc3nc2n(CCOC)c1=NC(=O)C(C)(C)C,-128,-115,-166,i,13,·,·,·,·
COCOCCn1cc(CN2CCS(=O)(=O)N(Cc3ccc(-c4ccc(Cl)c(Cl)c4)cc3)C(C)C2=O)nn1 (stereo not given),0,2,11*,23*,0,7,2,35*,19*
CC(=O)c1ccc2c(c1)C1C=CCC1C(c1ccncc1)N2 (stereo not given),-62,-50,-5,-8,1,·,·,·,·
O=C(Nc1ccccc1)c1cc([N+](=O)[O-])ccc1Cl,1,-1,-3,2,0,·,·,·,·
OC(c1ccccc1)(c1nc(-c2cccc(F)c2)cs1)C(F)(F)F (stereo not given),-2,-1,12*,33*,0,8,2,39*,18*
COC(=O)[C@]12C[C@H](CC(=O)NCCC(C)C)C(=O)N(Cc3cccc4ccccc34)C1=C[C@H](C(C)C)O[C@@H]2C1CC1,6,0,8.6*,20*,1,12,4,34*,22*
Cc1cccc(C(=O)Nc2cccc(NC(=O)c3ccccc3)c2)c1,2,5,10*,26*,0,3,0,16,11*
COc1cc(NC(=O)CN2C(=O)C(c3ccccc3)=NC23CCCCCC3)cc(OC)c1,3,5,8.7*,30*,0,2,1,6,5
CC(C)CCNC(=O)C1COC(O)(C(Cc2ccccc2)NC(=O)[C@@H](NC(=O)OCc2ccccc2)C(C)C)CN1 (stereo not given in full),-3,-1,-3,-5,·,·,·,·,·
Cc1ccc(NS(=O)(=O)c2ccc(NC(=O)CN(c3cc([N+](=O)[O-])ccc3C)S(C)(=O)=O)cc2)c(C)c1,3,2,11*,21*,0,4,1,54*,28*
CCOc1nc(-c2ccccc2)c2cc(C)ccc2n1,-259,-179,-116,-405,-4,·,·,·,·
O=C(OC(C(=O)Nc1cccc(C(F)(F)F)c1)c1ccccc1)C1CCCCC1 (stereo not given),3,2,12*,25*,0,9,3,20*,13*
Cc1ccc(NS(=O)(=O)c2ccc(NC(=O)c3ccc(Br)o3)cc2)c(C)c1,-2,-1,11*,23*,1,6,2,32*,15*
SMILES,PLC-beta3 inh,PLC-gamma1 inh,ADAM17 inh,ADAM10 inh,KLK7 zymogen act,ADAM10 confirm,ADAM17 ctr,ADAM10 ctr,ADAM17 confirm
OC(c1ccccc1)(c1ccccc1)C1CCN(CCCOc2cccc(Cl)c2)CC1,-2,6,0,-14,0,·,·,·,·
Cc1cc(C)c(CSc2ncc(-c3ccc([N+](=O)[O-])cc3)[nH]2)c(C)c1,-56,-47,11*,34*,0,12,4,41*,23*
COC(=O)C(Cc1c[nH]c2ccccc12)NC(C)=O (stereo not given),2,5,-2,0,0,·,·,·,·
CN(C)c1ccc(C(CNS(=O)(=O)c2ccc(F)c(F)c2)c2c[nH]c3ccccc23)cc1 (stereo not given),-25,0,14*,40*,-1,13,4,55*,31*
OC(CNCC(c1ccc(Cl)cc1Cl)c1c[nH]c2ccccc12)c1ccccc1 (stereo not given),1,9,12*,26*,1,13,4,37*,17*
COc1ccc2c(c1)OC[C@H]1[C@H]2N2C(=O)CN(Cc3ccccc3)C(=O)[C@@]2(C)[C@H]1c1ccccc1,3,1,8,23*,0,4,1,·,·
CCOC(=O)Cc1csc(SCC(=O)Nc2cccc(C#N)c2)n1,1,-4,-2,1,0,·,·,·,·
COC(=O)c1ccc(CNC(=O)CNC(=O)c2sc3ccccc3c2Cl)cc1,-3,0,-2,-2,0,·,·,·,·
